NALP3 yeast inh – inhibitors of NALP3 inflammasome in yeast. Yeast reconstituted NLRP3/ASC/caspase-1, beta-gal luminescence, 24 h. AID 2825. hit rate 0.39% among 330,000. inhibition, % at 10 µM;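 active = inhibition of 50% or more; inactive = inhibition below 50%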;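 note: plate controls were induced DMSO wells for no effect and uninduced yeast grown without galactose for full effect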
EBNA-1 inh – blocks EBNA-1 binding to DNA; inhibition, % at 14.8 µM; hit rate 0.34% among 300,000; EBNA-1 DNA binding, fluorescence polarization; in the data active = inhibition above about 28%
PolyA inhibitor – blocks polyadenylation in yeast reporter cells. activity score, % at 12 µM. S. cerevisiae SKY197-pL101 polyadenylation reporter, beta-gal luminescence; efflux-impaired pdr1/pdr3 knockout yeast; score 100 = 6 SD above DMSO. hit rate 0.02% among 300,000;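 active = lowest replicate activity score at least 50, where 100 means six control SD above control mean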;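 note: yeast exposed to compound for 9 h at 30 °C; higher score means more reporter readthrough which indicates perturbed polyadenylation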
NALP1 yeast inh – blocks the NALP1 inflammasome reconstituted in yeast; inhibition, % at 10 µM; hit rate 0.61% among 280,000; S. cerevisiae NALP1/ASC/caspase-1 growth, X-gal OD620, 72 h; in the data active = inhibition mostly above about 24%, no sharp cut-off; inactive = mostly below about 32%
dFosB act – activators of mouse delta FosB homodimer; P13346; activation, % at 25 µM; purified delta FosB, TAMRA-CDK5 oligo fluorescence polarization; percent of positive-control signal above neutral wells; hit rate 0.99% among 340,000;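 active = mean activation above about 17%, with every replicate also reaching it, limit read from the data, passing the limit was not always enough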
Target sequence (P13346 whole entry, looked up): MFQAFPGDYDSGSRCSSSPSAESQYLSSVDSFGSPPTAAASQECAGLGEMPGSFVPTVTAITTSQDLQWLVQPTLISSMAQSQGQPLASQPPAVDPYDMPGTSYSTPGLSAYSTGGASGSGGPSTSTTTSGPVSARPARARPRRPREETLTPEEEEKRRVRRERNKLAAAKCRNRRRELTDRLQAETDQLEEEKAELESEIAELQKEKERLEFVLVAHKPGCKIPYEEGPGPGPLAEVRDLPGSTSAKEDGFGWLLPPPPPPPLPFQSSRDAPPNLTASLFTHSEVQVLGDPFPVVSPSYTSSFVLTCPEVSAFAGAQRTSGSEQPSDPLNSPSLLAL
ZTA counter – counter-screen for EBNA-1 inhibitors: inhibitors of Epstein-Barr virus ZTA; ZTA-DNA binding, fluorescence polarization; inhibition, % at 11 µM; hit rate 0.15% among 320,000; in the data active = inhibition above about 33%
Target sequence (P03206 whole entry, looked up): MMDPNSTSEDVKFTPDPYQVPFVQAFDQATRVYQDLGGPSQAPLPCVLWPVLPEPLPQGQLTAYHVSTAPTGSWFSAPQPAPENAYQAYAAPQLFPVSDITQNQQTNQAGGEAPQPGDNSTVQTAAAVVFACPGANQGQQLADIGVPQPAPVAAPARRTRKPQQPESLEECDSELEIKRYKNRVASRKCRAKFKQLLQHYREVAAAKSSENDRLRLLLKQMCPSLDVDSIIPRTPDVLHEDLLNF
NALP3 yeast conf – NALP3 inhibition confirmation in yeast. yeast expressing human NALP3, luminescence. inhibition, % at 10 µM. AID 435006. shares compounds with NALP3 yeast inh. hit rate 81% among 1,300; in the data active = inhibition above about 48%
Casp1 ASC ctr – counter-screen for NALP3 inhibitors: yeast caspase-1-ASC | inhibition, % at 10 µM | yeast expressing Caspase-1-ASC, luminescence counter screen | hit rate 66% among 1,000 | shares compounds with NALP3 yeast inh
NALP3 retest – yeast NALP3 inhibition, confirmed on retest; yeast expressing human NALP3, luminescence read-out; AID 488794; shares compounds with NALP3 yeast inh; inhibition, % at 10 µM; hit rate 53% among 1,000
The depositor's hits bear a star; ? = inconclusive; . = not tested or not shown. Rows were chosen to be rich in hits. Some 2.2% of all compounds tested hit in one or more screens of this group. Cut-off read from the data, not from the text of the source, unless noted: active = inhibition above about 50%; inactive = the rest.

SMILES	NALP3 yeast inh	EBNA-1 inh	PolyA inhibitor	NALP1 yeast inh	dFosB act	ZTA counter	NALP3 yeast conf	Casp1 ASC ctr	NALP3 retest
CC(C)(C)C1CCc2[nH]c3ccccc3c(=O)c2C1 (configuration not stated)	71.7*	2.5	-8.3	-3.2	4.8	-3.2	94.3*	71.5*	77.0*
COc1ccccc1-c1nnc2sc(-c3cc4ccccc4o3)nn12	59.3*	2.7	-23.5	7.3	-18.9	30.7	70.2*	.	.
COCCCN(CCNC(=O)c1ccc(NC2=NC3CS(=O)(=O)CC3S2)cc1)Cc1ccco1 (configuration not stated)	3.5	1.0	-12.4	-8.9	-9.1	-2.8	.	.	.
CCCCCCCCCCCCCCCC(=O)OC(CC(=O)O)C[N+](C)(C)C (configuration not stated)	57.0*	2.9	.	.	11.5	11.1	45.2	67.0*	44.6
COCCN(C(=O)c1ccc(OC2CCN(S(=O)(=O)N(C)C)CC2)cc1)C(C)C	25.1	6.0	-0.4	-27.4	-5.4	-6.1	.	.	.
Cc1ccc2nc(NC(=O)Cc3cccs3)sc2c1	52.1*	1.1	-5.2	25.9	-0.6	-6.8	63.3*	50.8*	53.3*
CC1(c2ccc3ccccc3c2)NC(=O)N(CC(=O)N2CCCC(C(F)(F)F)C2)C1=O (configuration not stated)	1.8	.	.	.	-2.9	3.0	.	.	.
Cc1cccc(NC(=O)Cn2cnc(S(=O)(=O)N3CCCC3)c2)c1C	13.1	15.0	4.2	27.3	-5.8	1.9	.	.	.
Cc1ccc(NC(=O)CN2C(=O)S/C(=C\c3ccccn3)C2=O)cc1	10.6	5.4	-37.1	-1.8	6.1	7.1	.	.	.
COc1ccccc1CNC(=O)CCNS(=O)(=O)/C=C/c1ccc(C)cc1	8.9	.	.	.	-4.7	.	.	.	.
C=CCn1c(CSCc2ccc(Cl)cc2Cl)nnc1SCC(=O)Nc1ccc(C(=O)O)cc1	7.2	-0.7	21.9	8.3	-11.0	5.6	.	.	.
CCOc1cc(/C=N/Nc2cc(C)nc(-n3nc(C)cc3C)n2)ccc1O	76.7*	1.7	-17.7	4.7	?	-8.3	54.0*	18.8	35.6
CCc1nnc(NC(=O)[C@@H](NC(=O)c2ccc(OC)cc2)C(C)C)s1	-0.2	-1.0	-7.9	0.2	-7.5	1.6	.	.	.
O=C(c1csc2c1CCCC2)N1CCN(c2cccc(C(F)(F)F)c2)CC1	-109.5	-19.2	9.3	-6.9	-9.2	-18.5	5.1	.	.
C/C(=N\NC(=S)Nc1cccc(C)c1)c1ccco1	52.7*	-1.3	0.5	6.5	2.5	-11.0	27.2	.	.
CCOc1c2ccoc2nc2c(OC)c(OC)ccc12	50.1*	-7.6	-2.6	-10.8	1.8	-1.1	68.5*	47.6	43.8
O=C(c1ccc(S(=O)(=O)Nc2cccc(C(F)(F)F)c2)cc1)N1CCN(c2ccccc2O)CC1	22.8	-3.6	-2.3	.	-7.1	6.4	.	.	.
CCc1ccn2cc(-c3cc(-c4ccccc4)no3)nc2c1	81.1*	3.6	-5.2	-3.0	-21.0	13.5	81.2*	42.5	43.6
N#C/C(=N\Nc1ccc(Cl)c(Cl)c1)C(=O)C1CC1	62.1*	2.1	-12.5	.	-1.8	-3.7	87.1*	.	.
Nc1c(-c2ccccc2)cnn1-c1ccccc1	15.2	-5.6	13.5	9.5	4.1	-0.1	.	.	.
O=C(CN1C(=O)c2cccnc2Oc2ccc(Cl)cc21)NCCCc1ccccc1	8.1	0.4	-7.5	9.4	-11.0	5.6	.	.	.
Cc1cccc(NC(=O)c2ccc(C)c(S(=O)(=O)N3CCOCC3)c2)n1	.	.	.	.	-1.5	.	.	.	.
O=C(Nc1ccc(F)cc1)N(Cc1cccs1)Cc1cc2cc3c(cc2[nH]c1=O)OCO3	20.8	-1.5	-16.4	32.5	13.2	4.9	.	.	.
CO/N=C(\Cn1ncc(N2CCCC2)c(Br)c1=O)c1ccc(Cl)cc1	76.8*	-5.0	-34.1	38.1	-13.2	6.3	68.9*	78.1*	57.4*
O=C1NCC2=C1C(c1ccc(Br)cc1)Nc1ccccc1N2 (configuration not stated)	52.3*	-0.8	-5.3	4.8	-4.2	6.4	63.2*	41.1	33.1
SMILES	NALP3 yeast inh	EBNA-1 inh	PolyA inhibitor	NALP1 yeast inh	dFosB act	ZTA counter	NALP3 yeast conf	Casp1 ASC ctr	NALP3 retest
Cc1sc2nc(SCC(=O)NCc3ccco3)[nH]c(=O)c2c1C	10.1	5.2	.	.	-1.1	0.0	.	.	.
O=C(NC(=S)Nc1cccc([N+](=O)[O-])c1)c1ccccc1	50.9*	0.0	-1.6	1.8	5.8	2.9	63.6*	43.4	39.2
c1ccc(Oc2cc(-c3ccccc3)ncn2)cc1	52.1*	-6.1	-16.2	0.6	1.6	-3.9	46.8	70.8*	54.6*
N/C(Cc1ccc(Cl)cc1)=N\OC(=O)c1cccc2ccccc12	57.2*	0.6	-108.0	-5.6	-17.1	-1.8	45.1*	54.7*	51.2*
CN(C)c1ccc(N=Nc2cccc3ccoc23)cc1	59.6*	1.8	-1.8	8.8	-2.6	-11.0	67.7*	45.0	40.6
CCc1cc(C(=O)Nc2ccccc2N2CCOCC2)sc1C	50.8*	.	.	.	-9.0	-9.8	53.4*	34.2	42.5
COc1ccc(OCCn2cc(/C=C(\C#N)C(=O)NCc3ccco3)c3ccccc32)cc1	9.5	25.2	-0.9	28.0	-10.6	17.3	.	.	.
Cc1[nH]c2ccccc2c1C(=O)/C=C\c1ccccc1Cl	53.0*	6.4	-18.9	.	-3.7	0.6	-20.0	.	.
CCOC(=O)c1ccccc1N1C(=O)CSC1=S	54.2*	5.4	-10.5	28.4	0.2	-1.1	48.2	48.2	35.4
Cn1c(=O)c2nc(NCc3ccccc3)cnc2n(C)c1=O	24.3	11.9	11.9	4.3	4.0	13.3	.	.	.
CCn1c(C)c(C2=CCN(S(=O)(=O)c3ccc(C)cc3)CC2)c2ccccc21	17.3	2.6	-8.6	-3.3	13.6	1.5	.	.	.
Nc1ncc(Br)cc1S(=O)(=O)Nc1cc(C(F)(F)F)cc(C(F)(F)F)c1	22.1	-14.2	2.5	12.9	-3.9	1.1	.	.	.
OC(CSc1ccccc1Cl)CN1CCN(c2ccccc2F)CC1 (configuration not stated)	23.6	-0.8	-24.8	43.9	3.5	7.3	.	.	.
O=C(CNC(=O)c1cc(Cl)cc([N+](=O)[O-])c1)NC1CC1	14.1	.	.	.	-0.9	.	.	.	.
O/N=C/c1cc(Br)cc(Br)c1OCc1ccccc1	-102.4	-3.8	-73.2	.	7.0	-5.0	-40.0	.	.
O=C(O)CC1CCC1CC(=O)O (configuration not stated)	.	.	.	.	-3.2	.	.	.	.
Cc1ccc(C)c(NC(=O)c2cnn(-c3ccccc3)c2C)c1	55.1*	-4.5	-5.2	33.3	-3.1	-5.0	65.6*	44.9	44.7
COc1cccc2cc(-c3nc(-c4cccs4)cs3)c(=O)oc12	19.8	-8.6	-0.1	-2.6	-0.8	-2.9	.	.	.
Cc1ccccc1OCc1nc(C#N)c(N2CCCC2)o1	70.7*	2.3	-19.4	1.6	-0.2	-7.7	81.4*	82.6*	70.8*
Cc1cc(C)cc(NC(=O)COC(=O)Cn2cnc3c2c(=O)n(C)c(=O)n3C)c1	3.6	.	.	.	-4.6	2.9	.	.	.
O=C(c1ccc(F)cc1)n1ccc(-c2cnc(-c3ccccc3)s2)n1	73.4*	6.0	-4.9	4.8	3.8	6.2	57.2*	12.2	-0.9

High-throughput results as filed in PubChem BioAssay.
